TROY NFkB inh: inhibitors of TROY-dependent NF-kB signaling; 360,000 compounds, 0.98% hits; inhibition, % at 10 µM; Q293 LMP1-TROYcd NF-kB luciferase reporter, 4 h;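 active = compounds whose plate-normalised and pattern-corrected inhibition of the luciferase reporter signal at the single screening dose is 50% or more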
EWS-Fli block: blocks EWS/Fli oncoprotein-driven transcription; A673 NR0B1-luciferase reporter, viability-normalised; inhibition, % at 12.6 µM; 350,000 compounds, 0.67% hits;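 active = mean inhibition of at least 50% after viability correction, with every replicate also passing that limit; inconclusive = mean reaches 50% but only one of two replicates passes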;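 note: firefly luciferase signal divided by Alamar Blue viability fluorescence both relative to DMSO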
EBV LMP1 NFkB: Epstein-Barr LMP1 NF-kappaB reporter inhibition. LMP1-induced NF-kappaB luciferase reporter cells, luminescence. 350,000 compounds, 0.69% hits. inhibition, % at 12.5 µM; in the data active = inhibition above about 41%; inconclusive = no clear call, values can overlap the other calls;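 note: 0% = neutral control wells and 100% = reference inhibitor control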
LGR2 antag: blocks bursicon-induced cAMP signaling via Drosophila LGR2; 380,000 compounds, 0.35% hits; inhibition, % at 9.99 µM; HEK293 LGR2, CRE-luciferase, bursicon-stimulated, 4 h;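 active = drop in luminescence signal, shown as inhibition above about 50% in the replicate tests, limit read from the data, passing the limit was not always enough; inconclusive = probably only some replicates passing the limit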;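 note: agonist challenge used bursicon conditioned medium at about half maximal strength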
TWEAK-Fn14 inh: TWEAK-Fn14 signaling inhibition | AID 1159606 | inhibition, % at 10 µM | 360,000 compounds, 2% hits | TWEAK-stimulated Fn14 reporter cells, luciferase luminescence, 8 h; in the data active = inhibition above about 50%
PAX8 inh HTS: inhibitors of PAX8 transcriptional activity in RMG-I cells; AID 652154; inhibition, % at 12.6 µM; 360,000 compounds, 1.2% hits; RMG-I TPO-luciferase reporter, SteadyGlo, 24 h;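 active = mean replicate inhibition at least 60% with every replicate also reaching 60%; inconclusive = only one of the two criteria is met; inactive = mean below 60% and not all replicates reaching 60%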;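 note: luciferase light reporting Pax8 driven TPO promoter activity; plate controls were median of neutral control wells for no effect and mitoxantrone controls for full effect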
* = called active by the depositor. A selection: hits, their analogues and other compounds. The true share with any hit is near 3.2%.

Screening CCN(CC)CCN(C(=O)c1ccc2c(c1)CCCC2)c1nc2ccc(F)cc2s1 returned TROY NFkB inh 55*, EWS-Fli block -33, EBV LMP1 NFkB -12, LGR2 antag 1, TWEAK-Fn14 inh 36 and PAX8 inh HTS -9.
COc1ccc(CN2CC3(CN(C(=O)Nc4cccc(F)c4)C3)c3c([nH]c4cc(OC)ccc34)[C@H]2CO)cc1 was read as EWS-Fli block -11 and LGR2 antag 11.
CC(=O)Nc1ccc2nc(C3CC3)n(Cc3ccc(Cl)cc3)c(=O)c2c1 was read as TROY NFkB inh -56, EWS-Fli block -90, EBV LMP1 NFkB -33, LGR2 antag -57, TWEAK-Fn14 inh -52 and PAX8 inh HTS -120.
For C=CCN1c2ccccc2[C@]23C[C@@H](C(=O)OC)N(C(=O)c4ccc(Br)cc4)C2=NC(C(=O)OC)=C(C(=O)OC)[C@H]13 the results were TROY NFkB inh 31, EWS-Fli block 15, EBV LMP1 NFkB 3, LGR2 antag 7, TWEAK-Fn14 inh 61* and PAX8 inh HTS 50.
Screening O=C(C[C@H]1CC[C@@H]2[C@H](COC[C@@H](O)CN2C(=O)c2ccncc2)O1)NC1CCC1 returned EWS-Fli block -5, LGR2 antag 16 and PAX8 inh HTS -8.
For CCCC(=O)Nc1ccc2c(c1)C(=O)N(C)C[C@@H](OC)[C@H](C)CN(C(=O)c1ccccc1F)[C@@H](C)CO2 the results were EWS-Fli block -3 and LGR2 antag 3.
CC(=O)Oc1cccc(Nc2ncnc3ccccc23)c1 was read as TROY NFkB inh -4, EWS-Fli block -48, EBV LMP1 NFkB -1, LGR2 antag -19, TWEAK-Fn14 inh 6 and PAX8 inh HTS -49.
Screening COc1ccc(S(=O)(=O)N(C)C[C@H]2Oc3ccc(NC(=O)Nc4ccccc4)cc3C(=O)N([C@H](C)CO)C[C@H]2C)cc1 returned EWS-Fli block 7 and LGR2 antag 5.
Screening CC(=O)N(Cc1c(C)nn(-c2ccccc2)c1Cl)c1ccc(Cl)cc1 returned TROY NFkB inh 6, EBV LMP1 NFkB 7, TWEAK-Fn14 inh 5 and PAX8 inh HTS -6.
For COc1cc(C(C)=O)ccc1OCC(O)CN1CCN(c2ccccn2)CC1 (configuration not stated) the results were TROY NFkB inh -8, EWS-Fli block 10, EBV LMP1 NFkB 2, LGR2 antag 8, TWEAK-Fn14 inh 108* and PAX8 inh HTS 1.
C[C@@H]1CN([C@@H](C)CO)C(=O)c2cc(N(C)C)ccc2O[C@@H](C)CCCCO[C@H]1CN(C)S(=O)(=O)c1ccc(F)cc1 was read as EWS-Fli block 0, LGR2 antag 8 and PAX8 inh HTS 88*.
For Cn1c(CCN2CCN(c3ccccn3)CC2)nc2cc(NS(=O)(=O)c3ccc(Cl)cc3)ccc21 the results were TROY NFkB inh 17, EBV LMP1 NFkB -1, LGR2 antag 14, TWEAK-Fn14 inh 26 and PAX8 inh HTS 90*.
`COc1ccc([C@H]2N[C@]3(CCCN(Cc4ccco4)C3=O)[C@H]3C(=O)N(Cc4ccccc4)C(=O)[C@@H]23)cc1` gave TROY NFkB inh 2, EWS-Fli block -29, EBV LMP1 NFkB 46*, LGR2 antag -2, TWEAK-Fn14 inh -7 and PAX8 inh HTS -18.
`O=C1C(=C(I)I)c2ccccc2-c2ccccc21` gave TROY NFkB inh 64*, EWS-Fli block 58*, EBV LMP1 NFkB 12, LGR2 antag 103*, TWEAK-Fn14 inh 104* and PAX8 inh HTS 128*.
For C[C@@H]1CCCCO[C@H](CN(C)S(C)(=O)=O)[C@@H](C)CN([C@H](C)CO)C(=O)c2cc(NC(=O)C3CCCCC3)ccc2O1 the results were EWS-Fli block -2, LGR2 antag 13 and PAX8 inh HTS -18.
C[C@@H]1CN([C@H](C)CO)C(=O)c2cc(NC(=O)CCC(F)(F)F)ccc2O[C@@H](C)CCCCO[C@H]1CN(C)S(=O)(=O)c1ccc(Cl)cc1 was read as EWS-Fli block 2, LGR2 antag 14 and PAX8 inh HTS 51.
For CN(C)C(=O)c1cccc(-c2ccc3c(c2)[C@H]2[C@H](CCN2C(=O)c2cnccn2)[C@H](CO)N3)c1 the results were EWS-Fli block -1, LGR2 antag 4 and PAX8 inh HTS -11.
COc1c(O[C@@H]2O[C@H](CO)[C@@H](O)[C@H](O)[C@H]2O)cc2c(c1OC)-c1ccc(SC)c(=O)cc1C(NC(C)=O)CC2 (some centres not stated) was read as TROY NFkB inh 12, EWS-Fli block 6, EBV LMP1 NFkB -2, LGR2 antag 11, TWEAK-Fn14 inh -29 and PAX8 inh HTS -3.
`CC(C)Oc1ccc(CNC(=O)CC(c2ccccc2)c2cc(Cl)ccc2O)cc1` (configuration not stated) gave TROY NFkB inh 56*, EBV LMP1 NFkB -2, LGR2 antag inconclusive and TWEAK-Fn14 inh 47.
C[C@H]1CN([C@@H](C)CO)C(=O)c2cccc(NC(=O)Nc3ccc4c(c3)OCO4)c2O[C@@H]1CN(C)Cc1ccncc1 was read as EWS-Fli block -27, LGR2 antag -45 and PAX8 inh HTS -80.
Screening O=c1cc(O)c2sc(Nc3ccc(Cl)c(F)c3)nc2[nH]1 returned TROY NFkB inh 29, EWS-Fli block 29, EBV LMP1 NFkB -38, LGR2 antag -4, TWEAK-Fn14 inh -11 and PAX8 inh HTS 70*.
`C[C@H](O)C#Cc1ccc2c(c1)O[C@H](CN(C)CC1CC1)[C@H](C)CN([C@H](C)CO)S2(=O)=O` gave EWS-Fli block -19 and LGR2 antag 6.
For CCOC(=O)c1ccccc1NC(=O)c1cc2ccccc2o1 the results were TROY NFkB inh -26, EWS-Fli block -191, EBV LMP1 NFkB -2, LGR2 antag 1, TWEAK-Fn14 inh -62 and PAX8 inh HTS -4.
Screening CC(C)Cc1nnc(NC(=O)c2ccc(N3CCCC3=O)cc2)s1 returned TROY NFkB inh -30, EWS-Fli block -3, EBV LMP1 NFkB -3, LGR2 antag -19, TWEAK-Fn14 inh -12 and PAX8 inh HTS -18.
`CCOC(=O)c1nc(Nc2ccc(Nc3ccccc3)cc2)c2ccccc2n1` gave TROY NFkB inh 54*, EWS-Fli block -4, EBV LMP1 NFkB 4, LGR2 antag 20, TWEAK-Fn14 inh 43 and PAX8 inh HTS 22.
`O=C1/C(=C/c2ccncc2)SC(=S)N1Cc1ccccc1` gave TROY NFkB inh 27, EWS-Fli block 37, EBV LMP1 NFkB 43*, LGR2 antag 39, TWEAK-Fn14 inh 46 and PAX8 inh HTS 40.
Screening O=C(Nc1nc2cc3c(cc2s1)OCCO3)c1ccco1 returned TROY NFkB inh 82*, EWS-Fli block 87*, EBV LMP1 NFkB 68*, LGR2 antag 98* and TWEAK-Fn14 inh 100*.
Screening NN1C(=O)NC(c2ccccc2)(c2ccccc2)C1=O returned TROY NFkB inh -24, EWS-Fli block 0, EBV LMP1 NFkB 8, LGR2 antag 20, TWEAK-Fn14 inh -2 and PAX8 inh HTS -2.
COc1cc(/C=C2\CC/C(=C\c3ccc(OCCO)c(OC)c3)C2=O)ccc1OCCO was read as TROY NFkB inh 20, EWS-Fli block 6, EBV LMP1 NFkB -1, LGR2 antag 5, TWEAK-Fn14 inh 2 and PAX8 inh HTS -2.
Screening CCCNC(=O)N1CC2(CN(C(=O)C3CCC3)C2)c2c([nH]c3cc(OC)ccc23)[C@H]1CO returned EWS-Fli block -10 and LGR2 antag -9.

Screening results deposited in PubChem BioAssay by several laboratories.
